According to PubChem BioAssay AID1745856 (National Center for Advancing Translational Sciences (NCATS), 2022):
In all, about 120,000 compounds went through this assay and about 270 (0.23%) were called active. Roughly 5% stayed inconclusive and do not appear here. This is one part of a sample in which actives are shown more often than they occur. Calls come from the whole dose curve.

Experiment: Primary qHTS Assay for Foot and Mouth Disease Virus Antivirals against NCGC Sytravon and CBC Compound Libraries: Firefly Luciferase Signal; note: nearly all actives have a fitted effect of over 60% in size
Details: FMDV antiviral cell assay; series mostly up to 57.5 µM; activity change, negative = inhibition: at the top concentration
% is set by controls: 0 for no effect and ±100 for the full control effect; potency is the fitted concentration of half-maximal effect.

Row | Compound | activity change, negative = inhibition | Potency
1 | CC(Oc1ccccc1F)C(=O)Nc1c(F)cccc1F (configuration not stated) | -5.6% (inactive) | 
2 | C=C(C)C#CC(Cc1ccccc1)NCC1CC1 (configuration not stated) | 4.99% (inactive) | 
3 | CC(C)Oc1ccc(C2CC(=O)NC3=C2C(=O)CC(C)(C)C3)cc1 (configuration not stated) | 24.8% (inactive) | 
4 | Cc1ccc(N2CCN(C(=O)c3nn(C)c4c3CCc3sccc3-4)CC2)c(C)c1 | 18% (inactive) | 
5 | Cc1ccc(NC(=O)c2cccc(CS(C)=O)c2)c(C)c1 (configuration not stated) | 0% (inactive) | 
6 | C=CCn1c(-n2nc(C)cc2C)nc2c1c(=O)n(CCOCC)c(=O)n2C | 8.16% (inactive) | 
7 | CCCS(=O)(=O)c1ncc(Cl)c(C(=O)Nc2scc(-c3ccccc3)c2C(=O)OCC)n1 | 12.2% (inactive) | 
8 | COc1ccc(C(=O)Nc2c(NCC3CCCCC3)c3ccccc3oc2=O)cc1OC | -1.4% (inactive) | 
9 | Cc1c(Cl)cccc1NC(=O)Cn1cc(C(=O)c2cccs2)c2ccccc21 |  | 7.08 µM (active)
10 | Cc1ccccc1NC(=O)CSc1nc(C2CC2)n(-c2ccccc2)n1 | 2.27% (inactive) | 
11 | CCCCN(CCCNC(=O)c1cc(Nc2ccccc2OC)nc2ccccc12)c1ccccc1 | -0.272% (inactive) | 
12 | CC1CCN(S(=O)(=O)N(C)Cc2ccc3c(c2)OCCO3)CC1 | -4.77% (inactive) | 
13 | Cc1cnc2c(S(=O)(=O)N3CCN(C(C)CC#N)CC3)cccc2c1 (configuration not stated) | 8.29% (inactive) | 
14 | N#C/C(=C/c1ccco1)c1nc2ccccc2[nH]1 | 181% (inactive) | 
15 | Cc1ccc(-c2noc(-c3occc3Br)n2)cc1 | 193% (inactive) | 
16 | CCC(=O)Nc1ccc(C)cc1-c1nnc(SCC(=O)Nc2cc(Cl)ccc2Cl)[nH]c1=O | -0.529% (inactive) | 
17 | COc1ccc(C23CC4CC(CC(C4)C2)C3)cc1C(=O)NC(c1ccccc1)c1ccccc1 | -0.0842% (inactive) | 
18 | CC(=O)N1CCN(C(=O)CCC(=O)N2CCC(c3noc4cc(F)ccc34)CC2)CC1 | 5.39% (inactive) | 
19 | CC(C)(C)c1ccc(-c2nnc(-c3ccc(Br)o3)o2)cc1 | 227% (inactive) | 
20 | CC(C)C(=O)NC(Nc1cccc(Cl)c1Cl)C(Cl)(Cl)Cl (configuration not stated) | 3.54% (inactive) | 
21 | Cn1ccnc1C(NC(=O)Cc1ccsc1)c1ccccc1F (configuration not stated) | -5.78% (inactive) | 
22 | COc1ccc(Nc2cc(C(=O)NCCCN(C)c3ccccc3)c3ccccc3n2)c(OC)c1 | -7.92% (inactive) | 

Row | Compound | activity change, negative = inhibition | Potency
23 | COc1ccc(-c2csc3c2NC(=O)CC3c2ccc(OCC(N)=O)c(OC)c2)cc1 (configuration not stated) |  | 3.98 µM (active)
24 | Fc1ccc(N=Cc2cccc(Oc3ccccc3)c2)c(F)c1F | 8.8% (inactive) | 
25 | COC1CC(OC2CCC3(C=O)[C@H]4CCC5(C)C(C6=CC(=O)OC6)CCC5(O)[C@@H]4CCC3(O)C2)OC(C)C1O (some centres not stated) |  | 0.282 µM (active)
26 | COc1ccc(-c2cc(C(F)(F)F)nc(S(=O)(=O)CCC(=O)NCc3ccccc3)n2)cc1 | 17.2% (inactive) | 
27 | O=C(CN1CCN(CC(=O)Nc2ccccc2C(=O)c2ccccc2)CC1)Nc1cccc(F)c1 | -12% (inactive) | 
28 | COc1ccc2c(C)c(CC(=O)N3CCN(c4ccccn4)CC3)c(=O)oc2c1OC | -12.5% (inactive) | 
29 | CCCc1cc(=O)oc2c(C)c(OCC(=O)OC(C)C)ccc12 | 9.01% (inactive) | 
30 | CCn1nc(C(=O)Nc2nnc(Cc3ccccc3)s2)c2ccccc2c1=O | 15.9% (inactive) | 
31 | Cc1nccn1CCc1nc2cc(NC(=O)C(C)C)ccc2n1C | -8.8% (inactive) | 
32 | CC(=O)Nc1ccc(C(=O)COc2ncnc3sccc23)cc1 | 18.7% (inactive) | 
33 | O=C(NC12CC3CC(CC(C3)C1)C2)C1CCCO1 (configuration not stated) | 0.929% (inactive) | 
34 | COc1ccc(NC(=O)COC(=O)c2nn(C)c(=O)c3ccccc23)cc1Cl | 8.49% (inactive) | 
35 | CCN(CC)c1ccc(NS(=O)(=O)c2cc(-c3cc(C)no3)ccc2C)c(C)c1 | -2.71% (inactive) | 
36 | CCSc1ncc(Cl)c(C(=O)Nc2cc(C)ccc2C)n1 | -12.3% (inactive) | 
37 | Cc1oc(C)c(C(=O)Nc2ccccc2O)c1C | 0% (inactive) | 
38 | Cc1nn(CC(=O)NC(C)(C)C)c(C)c1S(=O)(=O)N1CCCC(C(=O)N2CCOCC2)C1 (configuration not stated) | -2.97% (inactive) | 
39 | COc1cccc(NC(=O)CCCc2nc(C(C)C)no2)c1 | 9.4% (inactive) | 
40 | Cc1ccc(NC(=O)COC(=O)c2ccc(C3Nc4ccccc4S(=O)(=O)N3)cc2)cc1 (configuration not stated) | 2.63% (inactive) | 
41 | COC(=O)c1c(C)[nH]c(C(=O)N2CCCCCC2c2ccc(OC)cc2)c1C (configuration not stated) | 27.9% (inactive) | 
42 | CCOC(=O)C1=C(C)NC(=O)NC1c1ccc(C(=O)OC)cc1 (configuration not stated) | 48.5% (inactive) | 
43 | O=C(Cc1ccccc1)Nc1ccc2oc(-c3ccc(F)cc3)nc2c1 | 108% (inactive) | 
44 | CCCNc1c(NC(=O)Nc2ccccc2C)c(=O)oc2ccccc12 | 15.8% (inactive) | 

Row | Compound | activity change, negative = inhibition | Potency
45 | COCCn1c(-n2nc(C)cc2C)nc2c1c(=O)n(Cc1ccccc1F)c(=O)n2C | -7.87% (inactive) | 
46 | O=C(/C=C/c1ccc(Cl)cc1)OC1CCCCC1=O (configuration not stated) | 131% (inactive) | 
47 | CCOC(=O)C1(C(C)=O)CC(C(=O)c2ccccc2)C(c2ccccc2)C(C(=O)c2ccccc2)C1 (configuration not stated) | 1.77% (inactive) | 
48 | Cn1nc(CC(=O)Nc2cccc(Cl)c2)c2ccccc2c1=O |  | 8.91 µM (active)
49 | Cc1cc(C)c2c(c1)C(=O)CCC2 | 14.9% (inactive) | 
50 | CCOc1ccc(N(Cc2ccccc2)C(=O)c2nc(S(C)(=O)=O)ncc2Cl)cc1 |  | 22.4 µM (active)
51 | COC(=O)c1ccc(S(=O)(=O)Nc2cccc(C(=O)OC)c2)cc1 | 6.65% (inactive) | 
52 | O=S(Cc1ccccc1)Cc1cccc(F)c1 (configuration not stated) | 2.48% (inactive) | 
53 | CC(NC(=O)Cn1nnn(-c2ccccc2)c1=O)c1ccccc1 (configuration not stated) | -1.05% (inactive) | 
54 | CCOc1ccccc1-c1nn2c(CN3CCCCC3)nnc2s1 | -3.75% (inactive) | 
55 | CCOc1ccc(N(Cc2ccccc2)C(=O)c2nc(SCC)ncc2Cl)cc1 | 0% (inactive) | 
56 | O=C(NCc1ccccn1)C1c2ccccc2C(=O)N(C2CCCC2)C12CCCC2 (configuration not stated) | 0.974% (inactive) | 
57 | FC(F)(F)c1cnc(Sc2nnc(C3CC3)n2-c2ccccc2)c(Cl)c1 | -10.1% (inactive) | 
58 | COc1ccc2c(c1OC)C(=O)OC2Nc1nc(-c2ccccc2)cs1 (configuration not stated) |  | 28.2 µM (active)
59 | Cc1cc(C(F)(F)F)nn1Cc1nc2c3c4c(sc3ncn2n1)CCC4 | -9.93% (inactive) | 
60 | CCn1c(=O)c2sccc2n(CC(=O)N2CCOc3ccc(C)cc32)c1=O | -4.07% (inactive) | 
61 | O=C(CSc1n[nH]c(-c2cc(Cl)ccc2Cl)n1)N1CCCC1 | 14.1% (inactive) | 
62 | CCC1CN(S(=O)(=O)c2cc(-c3cc(C)no3)ccc2C)c2cc(C)ccc2O1 (configuration not stated) | 29.8% (inactive) | 
63 | COc1ccc(/C=C2\Oc3cc(OS(=O)(=O)c4ccc(C)cc4)ccc3C2=O)c(OC)c1OC | 0.175% (inactive) | 
64 | CCCCC(CC)CNc1ncnc2sccc12 (configuration not stated) |  | 8.91 µM (active)
65 | Cc1cc(O)c2c(C)c(CC(=O)Nc3nc4ccccc4[nH]3)c(=O)oc2c1 | 1.93% (inactive) | 
66 | CC(C(=O)Nc1cccc(C#N)c1)n1nnc(-c2cccc(C(F)(F)F)c2)n1 (configuration not stated) | -10.8% (inactive) | 

Row | Compound | activity change, negative = inhibition | Potency
67 | O=C(OCc1ccc(Cl)cc1Cl)c1c(F)cccc1F | 29.2% (inactive) | 
68 | CC(Sc1nnc(CCC(N)=O)n1C1CC1)C(=O)c1c[nH]c2ccccc12 (configuration not stated) | 0.749% (inactive) | 
69 | COC(=O)CCCn1c(C)cc(C(=O)COC(=O)c2nccnc2N)c1C | 155% (inactive) | 
70 | Clc1ccc(CNc2n[nH]c(-c3ccco3)n2)c(Cl)c1 | 2.56% (inactive) | 
71 | N#Cc1ccccc1N=Cc1ccc2ccccc2c1 | 92.7% (inactive) | 
72 | Cc1ccc(Cn2c(Br)nc3c2c(=O)n(C)c(=O)n3C)cc1 | 9.46% (inactive) | 
73 | CC(Cn1cccn1)NC(=O)c1cc(Cl)c2c(c1)OCO2 (configuration not stated) | 0% (inactive) | 
74 | Cc1ccc(-c2nc(CC(=O)NCc3ccc(Cl)cc3)cs2)o1 | 11% (inactive) | 
75 | COc1ccc2c(C)c(CC(=O)NCc3ccccc3Cl)c(=O)oc2c1 | 17.9% (inactive) | 
76 | CCCCn1c(=O)[nH]c(=O)c2c1nc(-c1ccc(OCC#N)c(OC)c1)n2C | -6.14% (inactive) | 
77 | CCN1CCCC1CNC(=O)c1cccc2c(=O)c(C)c(-c3ccccc3)oc12 (configuration not stated) | -14.1% (inactive) | 
78 | CCOc1ccc(CN2CCC(N(C)Cc3ccccc3)CC2)cc1 | 2.31% (inactive) | 
79 | COc1ccc(-c2cc(C(=O)N3CCN(CC(=O)N4CCOCC4)CC3)c3ccccc3n2)cc1 | 191% (inactive) | 
80 | CCOc1cc(-c2nnc(SCC(=O)NC3CCCCC3)nc2-c2ccc(OC)c(OCC)c2)ccc1OC | -17.6% (inactive) | 
81 | Cc1cc(-c2ccc(C)c(S(=O)(=O)N3c4ccccc4CC3C)c2)on1 (configuration not stated) |  | 14.1 µM (active)
82 | O=C(NCc1cccnc1)C(F)(F)C(F)(F)C(F)(F)F | -6.42% (inactive) | 
83 | CC(C)c1cccc(NC(=O)Cc2c[nH]c3ccccc23)c1 | 18.7% (inactive) | 
84 | COc1ccc(C2CC(=O)Nc3c2c(=O)nc2c(C)cccn32)cc1OC (configuration not stated) | -5.25% (inactive) | 
85 | Cc1cc(=O)oc2cc(OCC(=O)Nc3ccc(S(=O)(=O)N4CCOCC4)cc3)ccc12 | -5.69% (inactive) | 
86 | Cc1ccc(NC(=O)c2nc(S(=O)(=O)Cc3cccc(C)c3)ncc2Cl)cc1 |  | 22.4 µM (active)
87 | Cn1c(=O)[nH]c(=O)c2c1nc(NC1CCCCC1)n2CCCc1ccccc1 | -4.08% (inactive) | 
88 | CCCn1c(NC(=O)c2oc3ccc(OC)cc3c2C)nc2ccccc21 | 6.06% (inactive) | 

Row | Compound | activity change, negative = inhibition | Potency
89 | CCOc1cc(-c2nnc(SCC(=O)NC3CCCC3)nc2-c2ccc(OC)c(OCC)c2)ccc1OC | 38.3% (inactive) | 
90 | O=C(c1ccn(COc2ccccc2)n1)N1CCN(Cc2ccc(Cl)c(Cl)c2)CC1 | -20.2% (inactive) | 
91 | O=S(=O)(NCC12CC3CC(CC(C3)C1)C2)c1cccs1 | 0.0354% (inactive) | 
92 | CCCc1cc(=O)oc2cc(OCC(=O)NCc3ccc(S(N)(=O)=O)cc3)ccc12 | 0.254% (inactive) | 
93 | Cn1cc2c(C(F)(F)F)cc(=O)n(CCC(=O)O)c2n1 | 6.41% (inactive) | 
94 | COc1nc2ccccc2nc1N1CCC(C(=O)NCc2ccccc2)CC1 | -6.82% (inactive) | 
95 | COc1cc(OC)cc(C(NC(=O)NOCc2ccccc2)c2nccn2C)c1 (configuration not stated) | 21.3% (inactive) | 
96 | CCOc1ccc2c(c1)cc(C(=O)Nc1cc(OC)ccc1OC)n2C | 6.52% (inactive) | 
97 | CCc1cccc(CC)c1NC(=O)CC(C)(C(=O)O)c1ccccc1 (configuration not stated) | -1.95% (inactive) | 
98 | COc1ccc(Cl)cc1NC(=O)COC(=O)c1nn(C)c(=O)c2ccccc12 | 4.36% (inactive) | 
99 | CNC(=O)NC(=O)CN1CCCC(c2nc3ccccc3o2)C1 (configuration not stated) | -2.97% (inactive) | 
100 | CCCCC(CC)CNC(=O)CCCCn1c(=O)[nH]c2ccsc2c1=O (configuration not stated) | -10.5% (inactive) | 
101 | Cc1cc(=O)n2c3ccccc3n(CC(O)CNc3ccc(Cl)cc3)c2c1C#N (configuration not stated) | -3.73% (inactive) | 
102 | COc1ccc(C=O)cc1OCc1c(F)cccc1Cl | 7.96% (inactive) | 
103 | CC(NC(=O)C(=O)Nc1cc(Cl)ccc1Cl)c1ccccc1 (configuration not stated) | 0% (inactive) | 
104 | COc1ccccc1Oc1coc2cc(OCc3ccc(Cl)cc3)ccc2c1=O | 21.1% (inactive) | 
105 | Cc1ccc(-c2csc3c2NC(=O)CC3c2ccc(C)cc2)cc1 (configuration not stated) | 7.72% (inactive) | 
106 | COc1ccccc1Nc1cc(C(=O)NCCCN(C)C2CCCCC2)c2ccccc2n1 |  | 28.2 µM (active)
107 | O=C(Oc1ccc(Br)cc1)c1cnccn1 | 142% (inactive) | 
